Our source for the growth values is PubChem BioAssay (NCI).

About 83,000 compounds went through this panel and 20% of them were active in at least one assay; those are over-represented in the sample as a whole.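 The test compound was applied at a single concentration to cells in 96-well plates for 48 hours, and percent growth was recorded.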 Values without a mark were called inactive. Calls of active or inactive are those of the source. The calls were made as follows: active = growth percent below 10; inactive = the rest.

This experiment relates to UACC-257 melanoma. The experiment can be described thus: NCI-60 one-dose screen, 48 h (100 = growth as untreated, 0 = no growth, -100 = all killed). Particulars: 10 µM unless noted.
In the case of `C=CC1=C[C@@H]2[C@@H]3O[C@]4(CC[C@H](O4)[C@@H](C)C[C@@H](O)C3=O)C[C@H](O)C3=NCC[C@@]32CC1`, the growth was -31.5% (active).

For `Cc1cc(-c2nc3cc(F)ccc3[se]2)cc(F)c1N`, the growth is 98.5%.

On to `CN1CC(=O)N(O)C1(C)c1cccnc1` (configuration not stated), for which the growth is 98.9%.

For `O=C(Nc1ccncc1F)c1cn(CC2CC2)c2ccccc12`, the growth is 108%.

With `COc1cccc2c1c(C(=O)C(=O)Nc1cc(C)no1)cn2Cc1ccc(F)cc1`, the growth was 81.4%.

As for `CC(C)OC(=O)[C@H](C)NP(=O)(Oc1ccccc1)C1CCCN(O)C1=O` (some centres not stated), the growth was 93.8%.

Consider `CC[C@@H]1[C@@H](C)O[C@@](O)([C@@H](C)[C@H](O)[C@H](C)[C@H]2OC(=O)/C=C/C=C/[C@H](C)[C@@H]([C@@H](C)[C@@H](O)[C@H](C)[C@@]3(O)C[C@@H](O[C@H]4C[C@@H](O)[C@H](O)C(C)O4)[C@H](CC)[C@@H](C)O3)OC(=O)/C=C/C=C/[C@@H]2C)C[C@H]1O[C@@H]1C[C@@H](O)[C@H](O)C(C)O1` (some centres not stated), for which the growth was -89.5% (active).

Consider `CCOc1ccc(/C=C/[N+](=O)[O-])cc1`, for which the growth was 85.5%.

As to `O=C1C2C(C(=O)[N]1[Hg][c]1ccccc1)C1(Cl)C(Cl)=C(Cl)C2(Cl)C1(Cl)Cl` (configuration not stated), the growth was -67.8% (active).

`COC(=O)[C@@H](C)C[C@H](Cc1ccc2ccccc2c1)NC(=O)c1csc([C@@H](C[C@H](C(C)C)N(C)C(=O)[C@@H](NC(=O)[C@H]2CCCCN2C)C(C)C)OC(C)=O)n1`: the growth is 77%.

Consider `Cc1cc(N(CCCl)CCCl)ccc1C=Nc1ccccc1-c1ccccc1`, for which the growth is 55.3%.

Turning to `CCn1cnc2c(Nc3cccc(Cl)c3)nc(N[C@@H]3CCCC[C@@H]3N)nc21`, the growth is 14.1%.

In the case of `CC12CCC3C(CCC4=CC(=O)CCC43CF)C1CCC2=O` (configuration not stated), the growth is 97%.

Regarding `C=CC12CCN(CC1)C(C(O)c1ccnc3ccc(OC)cc13)C2` (configuration not stated), the growth is 52.4%.

For `COc1cc([C@@H]2c3cc4c(cc3[C@H](OC(C)=O)[C@H]3COC(=O)[C@H]23)OCO4)cc(OC)c1OC`, the growth is 75.9%.

In the case of `CC(=O)[O][Hg][O]C(C)=O`, the growth was 90.8%.

Turning to `O=C(CCCCCCC(=O)Nc1ccc(N(CCCl)CCCl)cc1)NO`, the growth was 18.6%.

For the molecule `CC[C@H](C)[C@H](NC(=O)[C@H]1CCCCN1C)C(=O)N(C)[C@H](C[C@@H](OC(C)=O)c1nc(C(=O)NC23CC(C(=O)OC)(C2)C3)cs1)C(C)C`, the growth was 46.6%.

Regarding `COc1ccc(/C(C)=C(\c2ccc(OCCN3CCOCC3)cc2)c2ccc(OC(=O)Cc3ccccc3)cc2)cc1`, the growth was 109%.

`NC(=O)C(Br)c1ccccc1` (configuration not stated): the growth was 83.3%.

As to `O=C([O][Hg][CH2]C1OCCOC1[CH2][Hg][O]C(=O)c1ccccc1)c1ccccc1` (configuration not stated), the growth is -96.4% (active).

`CN(C)CCCOc1ccc2c(c1)c(C(=O)C(=O)NCCO)cn2Cc1ccccc1`: the growth is 102%.

Regarding `C1CCC([PH+](C2CCCCC2)C2CCCCC2[PH+](C2CCCCC2)C2CCCCC2)CC1.O=C(C1[CH-]CCCC1)C1CCCC[N-]1.[Au]` (configuration not stated), the growth was -45.6% (active).

Turning to `C[Se]C(=O)c1ccccc1OC(C)=O`, the growth is 49.1%.

In the case of `CC(C)COC(C[N+](=O)[O-])C(Cl)(Cl)Cl` (configuration not stated), the growth is 96.1%.

Turning to `Oc1c(O)c(Cl)c(Cl)c(Cl)c1Cl`, the growth was -9.22% (active).

For the molecule `NC(N)=N/N=C\c1c[nH]c2ccc(Br)cc12`, the growth was 69.3%.

In the case of `Brc1ccc2c(c1)c(-c1nc(-c3c[nH]c4ncccc34)cs1)cn2CCN1CCCCC1`, the growth was 96.7%.

On to `COc1ccc2c(c1)c(C1(O)CC(CSC#N)OC1=O)cn2C(=O)c1ccc(Cl)cc1` (configuration not stated), for which the growth was 95.5%.

Take `COC(=O)[C@@H](C)C[C@H](Cc1ccccc1)NC(=O)c1nc([C@@H](C[C@H](C(C)C)N(C)C(=O)[C@@H](NC(=O)[C@H]2CCCCN2C)C(C)C)OC(C)=O)sc1C`: the growth was 59.9%.

For the molecule `COc1ccc(-n2c(C)nc3cc(OC)c(OC)cc3c2=O)cc1OC`, the growth is 102%.

Regarding `CC[S][Hg][Cl]`, the growth is 97.3%.

On to `COc1ccc(C2=CC(c3ccc(OC)c(OC)c3)c3c(c4ccccc4oc3=O)O2)cc1OC` (configuration not stated), for which the growth is 66.9%.

Regarding `COc1ccc(/C=C\c2cc(OC)c(OC)c(OC)c2)cc1OCC(=O)Nc1nc2ccc(OC(F)(F)F)cc2s1`, the growth is 58.7%.

As for `CCCCCCCCCCCCCCCCCC1OC[C@H](COC(=O)O[C@@H](C(=O)O[C@H]2C[C@@]3(O)[C@@H](OC(=O)c4ccccc4)[C@@H]4[C@]5(OC(C)=O)CO[C@@H]5C[C@H](O)[C@@]4(C)C(=O)[C@H](OC(C)=O)C(=C2C)C3(C)C)[C@@H](NC(=O)c2ccccc2)c2ccccc2)O1` (some centres not stated), the growth was 72.2%.

As to `O=C(Nc1ccc(O)cc1)C(Cl)(Cl)Cl`, the growth is 90.2%.

For the molecule `CCOC(=O)[C@@H](C)C[C@H](Cc1ccccc1)NC(=O)c1nc([C@@H](C[C@H](C(C)C)N(C)C(=O)[C@@H](NC(=O)[C@H]2CCCCN2C)C(C)C)OC(C)=O)sc1CCOCc1ccccc1`, the growth was -7.85% (active).
